# Most compounds without a hit are left out; they make up all but 2.3% or so of the library.
# TDP-43 yeast inh – rescues yeast growth from TDP-43 toxicity. 1.8% of 410,000 active. Potency, µM (series often up to 46.1 µM), for the others: top-dose growth rescue (activation), usual class: activators. TDP-43 expressing yeast growth rescue, BacTiter-Glo, 24 h; further: potency means the concentration at half of the fitted maximal effect; % of control where 0% means no effect; nearly all actives have a fitted effect of over 50% in size
#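 Galactose-induced TDP-43 yeast, OD600=0.02, compound pinned; 24 hr, 30 deg C; BacTiter-Glo luminescence for growth. Inhibitors of TDP-43 toxicity read as activators.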
# aSyn rescue – alpha-synuclein toxicity inhibition in yeast; Yeast expressing alpha-synuclein, growth rescue, BacTiter-Glo, 24 h; Potency, µM (titrated, usually from 46.1 µM), for the others: at the highest dose growth rescue (activation), hits mostly activators; 0.14% of 370,000 active; AID 652106; further: potency means the concentration at half of the fitted maximal effect; % of control where 0% means no effect; nearly all actives have a fitted effect of over 65% in size
#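 Galactose-induced alpha-syn yeast (OD600=0.02, raffinose-pregrown) + pinned cpd, 24 hr, 30 deg C; growth by BacTiter-Glo luminescence. Growth restoration scores as activation.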
# CCT chaperon mod – modulators of cytosolic chaperonin (CCT/TRiC) activity. purified chaperonin ATPase assay, HTRF ADP detection, 30 min. activity change, % (test concentration not listed), hits read low. 0.3% of 360,000 active; in the data active means activity change below about -30%; further: on the % scale 0 is the no-effect control and ±100 the full control effect
#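 TRiC (40 or 20 nM final, by batch activity) in 30 mM Tris pH 7.4, 100 mM KCl, 5 mM MgCl2, 1 mM DTT was treated with compound at 76 uM single dose, then 10 uM ATP, 30 min at 37 °C. ADP was read by HTRF Transcreener.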
# FUS suppressor – FUS proteinopathy suppression in yeast | Potency, µM (highest dose often 76.6 µM), hits mostly activators | 0.24% of 390,000 active | S. cerevisiae FUS-expressing, growth rescue, OD600, 24 h;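 further: potency means the concentration at half of the fitted maximal effect; plate controls were DMSO vehicle for no effect and reference control for full effect; nearly all actives have a fitted effect of over 55% in size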
#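 Quantitative HTS measuring growth restoration of FUS-toxic yeast. Galactose-induced cells (OD 0.005) were exposed 24hr at 30C to compounds at several concentrations, then absorbance at 600 nm was recorded.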
# Abeta rescue – restores growth of yeast expressing A-beta42 peptide; yeast expressing A-beta42, growth rescue, OD600, 48 h; response scale: 0% DMSO, 100% iron-clioquinol control; Potency, µM (titrated, usually from 46.1 µM), usual class: activators; 0.063% of 410,000 active; further: potency means the concentration at half of the fitted maximal effect; nearly all actives have a fitted effect of over 55% in size
#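 Yeast growth medium received pinned compounds, then yeast cells expressing toxic A-beta were added; plates incubated at 30 C for 48 hr. Growth read as absorbance at 600 nm, normalized to DMSO and equimolar FeCl3 plus clioquinol controls.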
# Mm-Cpn inhibitor – M. maripaludis TRiC chaperonin inhibition; purified Mm-Cpn ATPase, ADP Transcreener TR-FRET; Potency, µM (highest dose often 76.9 µM), without a hit: at the highest dose activity, negative = inhibition, hits mostly inhibitors; 0.031% of 330,000 active; AID 504842; further: potency means the concentration at half of the fitted maximal effect; on the % scale 0 is the no-effect control and ±100 the full control effect; nearly all actives have a fitted effect of over 80% in size
#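 Reaction buffer contained 30 mM Tris pH 7.4, 100 mM KCl, 5 mM MgCl2 and 1 mM DTT. Mm-CPN (25 nM final) hydrolysed 10 uM ATP over 30 min at 37°C; ADP was read by HTRF.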
# * hit, by the source's call; i = inactive; ? = inconclusive; · = no result given; [ ] = remark or other dose. Unless noted, the call rests on the fitted dose curve; in most records, active means well fitted curve in the direction sought with a large enough effect; inconclusive means small, poorly fitted or top-dose-only effect, or another doubt; inactive means no such curve, though single readings can be large; an effect the other way counts as inactive or inconclusive.
SMILES,TDP-43 yeast inh,aSyn rescue,CCT chaperon mod,FUS suppressor,Abeta rescue,Mm-Cpn inhibitor
N#Cc1ccc(NC(=O)OC2CC3CC2[C@H]2CCCCN2C3)cc1 (some centres not stated),·,·,·,i,·,·
CCOC(=O)c1nnc(-c2ccccc2)nc1Sc1c(Cl)cccc1Cl,-5%,16%,0,i,i[9.22 µM],-1%
O=C(N/C=N/O)C1=NOC(CNc2ncc(C(F)(F)F)cc2Cl)C1 (configuration not stated),16µM*,2%,0,i,i,-1%
O=C(C[n+]1cccc(Br)c1)c1cc(Cl)ccc1Cl,·,0%,·,·,·,·
CCN(CC)C(=O)CSc1nnc(-c2ccccn2)n1C,·,·,·,i,·,·
CCOC(=O)Cc1csc(NC(=O)COc2ccc3ccccc3c2)n1,13µM*,1%,0,i,?,0%
Cc1cc(/C=C/c2c(C)cnc3ccccc23)ccc1N(C)C,·,-36%,·,·,·,·
O=C(Nc1nc(-c2cccs2)c(C(=O)C(F)(F)F)s1)c1ccco1,14µM*,6%,2,i,i,-20%
COc1ccc(OCCCC(=O)Nc2cc([N+](=O)[O-])ccc2C)cc1,14%,-4%,-44*,i,i,-1%
COc1ccc(-c2nc(C)c(CCNS(=O)(=O)c3cc(Cl)ccc3Cl)s2)cc1,25µM*,?,·,?,i,·
CC1Nc2ncnc(N3CCc4ccccc4C3)c2N(Cc2ccc(Br)cc2)C1=O (configuration not stated),11µM*,?,-1,?,i,-6%
O=C(NCCc1c[nH]c2ccccc12)OCc1cn(-c2ccc(F)cc2F)nn1,·,·,·,i,·,·
S=c1nc[nH]c2n[nH]nc12,·,0%,·,·,·,·
Cn1c2nc3ccccc3c-2nc2ccccc21,20%,16µM*,0,i,i,·
CN(C)S(=O)(=O)Oc1ccsc1C(=O)Nc1cccc(Cl)c1Cl,18µM*,9%,-1,i,i,0%
CCOC(=O)[C@@]12CCCC3=C1N(CCC3)C(=O)[C@H]2CC(=O)N1CCCC1,·,·,·,i,·,·
COC(=O)c1ccc(CSc2nc(C(F)F)cc(C)c2C#N)o1,11µM*,0%,-3,i,i,·
NNc1nc(-c2ccccc2)nc(-c2ccccc2)c1Br,22µM*,-3%,-2,i,i,·
O=C1CC(c2ccccc2)CC(=O)C1Sc1ccc(Cl)cc1 (configuration not stated),10µM*,17%,0,·,i,-1%
O=C(OC(C(=O)N1CCOCC1)c1ccccc1)c1c2c(nc3ccccc13)CCCC2 (configuration not stated),·,-3%,·,·,·,·
CCOc1ccc(C(=O)CC(C(=O)O)N2CCCCC2)cc1 (configuration not stated),35µM*,1%[1.84 µM],-2,i,i,0%
C=CC[C@@H](CC(=O)N[C@H](CO)Cc1ccccc1)C(=O)N[C@@H](COC(=O)[C@@H](CC=C)CC(=O)OC(C)(C)C)Cc1c[nH]c2ccccc12,-6%,1%,1,18µM*,i,-5%
Cc1ccc(NC(=O)CCSc2nnnn2-c2ccc3c(c2)OCO3)cc1C,18µM*,14%,1,i,i,0%
O=C(NCc1ccc(F)cc1)c1ccc(CSCc2cccc(Cl)c2)o1,22µM*,·,·,?,i,·
Cc1ccc(C)c2[nH]c(=O)c(CN(CCN3CCCC3)C(=O)Nc3cccc(Cl)c3)cc12,-6%,5%,-3,35µM*,?,-4%
SMILES,TDP-43 yeast inh,aSyn rescue,CCT chaperon mod,FUS suppressor,Abeta rescue,Mm-Cpn inhibitor
O=C1c2ccccc2NC(c2ccc(-c3ccc(Br)cc3)o2)N1O (configuration not stated),-39%,22µM*,-2,?,i,-2%
CCCCNC(=O)C[C@H]1C[C@@]2(C(=O)OC)C(=C[C@H](C3CCCC3)O[C@@H]2C)N(Cc2cccc3ccccc23)C1=O,·,·,·,13µM*,·,·
CCOC(=O)C1=NOC(C(C)=O)(C(=O)Nc2cc(C)cc(C)c2)C1 (configuration not stated),·,·,·,i,·,·
CCCCCC(=O)NNC(=S)NC(=O)c1cccc([N+](=O)[O-])c1,?,16µM*,-1,·,?,3%
O=C(ON=C1CCN(S(=O)(=O)c2ccccc2)CC1)c1ccccc1,20µM*,1%,1,i,i,3%
C=CCn1c(Sc2ncc([N+](=O)[O-])s2)n[nH]c1=O,13µM*,2%,-14,i,i,-5%
CNc1ccc(/C=C2\C=Cc3ccccc32)cc1Br,·,-1%,·,·,·,·
CCC[C@H]1[C@@H](OC(=O)NC(CC)CC)CC[C@@]23CCCN2C(=O)CCC[C@@H]13,·,·,·,i,·,·
COc1cc(C2CC=C(C(=O)O)C(c3ccccc3F)N2S(=O)(=O)c2ccc(C)cc2)cc(OC)c1OC (configuration not stated),·,·,·,i,·,·
CCC(CC)C(=O)Nc1cc(-c2cccc(C)c2)nn1-c1ccccc1,13µM*,·,·,i,i,·
Cc1c(C(=O)NCc2ccccc2Cl)sc2nc3n(c(=O)c12)CCCCC3,35µM*,·,·,?,i,·
Cc1nc(NC(=O)CCc2ccccc2)sc1C,13µM*,2%,-4,i,i,-1%
c1ccc(-n2nnnc2-c2cccc3ccccc23)cc1,14µM*,5%,-1,·,i,·
CC(=O)CSc1nc(-c2ccccc2)c(-c2ccccc2)o1,16µM*,8%,1,i,i,1%
Cc1cc(C)cc(OCC(=O)Nc2ccc(Cl)c(-c3nc4ncccc4o3)c2)c1,-27%,·,·,i,i,·
Cc1[nH]c(-c2ccc(F)cc2)cc1C(=O)N1CCN(c2ccccc2)CC1,18µM*,?,1,i,i,-1%
CCCCC1=CC2=C(c3ccco3)C(=O)C(C)(OC(=O)c3ccc(OC)cc3)C(=O)C2=CN1CC1CC1 (configuration not stated),-19%,-6%,0,20µM*,i,-1%
N/C(=N\OC(=O)c1ccc(Cl)cc1)c1ccc(Cl)cc1,7.9µM*,-23%,-2,i,i,3%
O=S(=O)(NCC(c1ccccc1)N1CCc2ccccc21)c1ccc(Cl)cc1 (configuration not stated),11%,·,·,?,i,·
Cc1ccccc1NC(=O)[C@H]1CC(=O)O[C@@H]1c1ccccc1,·,·,·,i,·,·

# Screening data deposited in PubChem by National Center for Advancing Translational Sciences (NCATS).
